# Measurements taken from the supplement of paper PMC8975748.
# Counter-ions that a name gives are not always drawn. ± gives the standard deviation of the averaged measurements.
# Experiments:
# [1] = tested on: Saccharomyces cerevisiae BY4741 SeMeCo community; assay: mean cell size (pixel area) (pixels); higher = larger cells; details: 10 µM; 24 h; SM minimal medium
# Summary of the method: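 A fluorescent Saccharomyces cerevisiae BY4741 community carrying four plasmids was used, with each plasmid complementing one auxotrophy and bearing a fluorescent marker. An overnight preculture at OD600 = 1.0 was diluted to OD600 = 0.3, and 70 µl went into 384-well plates acoustically predosed with drug (final 10 µM) in SM medium for 24 h. After paraformaldehyde fixation, cells were imaged by automated confocal microscopy and analysed in Harmony, giving the mean cell pixel area per well. Each value is the average of 3 replicates. Same SeMeCo high-content imaging drug screen: Selleck FDA-approved drugs at 10 µM, 24 h in SM medium, 384-well plates, 3 replicates.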
# [2] = tested on: Saccharomyces cerevisiae BY4741 SeMeCo community; assay: z-score of prototroph abundance vs DMSO median; higher = larger share of this subpopulation than in DMSO controls; details: 10 µM; 24 h; SM minimal medium; subpopulation (auxotrophy): Prototroph
# Summary of the method: (§1)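 Subpopulation abundance was reported as a z-score against the median of vehicle wells. The Saccharomyces cerevisiae BY4741 community, carrying four plasmids that each restored one auxotrophy and encoded a distinct fluorescent protein, was grown 24 h in minimal SM medium in 384-well plates holding library drugs at 10 µM final. Cells were paraformaldehyde-fixed and imaged by automated confocal microscopy, with single-auxotroph fluorescent strains used for thresholds and autofluorescence correction.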
# [3] = tested on: Saccharomyces cerevisiae BY4741 SeMeCo community; assay: z-score of subpopulation abundance vs DMSO median, subpopulation auxotrophic for M; higher = larger share of this subpopulation than in DMSO controls; details: 10 µM; 24 h; SM minimal medium; subpopulation (auxotrophy): M
# Summary of the method: as §1
# [4] = tested on: Saccharomyces cerevisiae BY4741 SeMeCo community; assay: z-score of subpopulation abundance vs DMSO median, subpopulation auxotrophic for U; higher = larger share of this subpopulation than in DMSO controls; details: 10 µM; 24 h; SM minimal medium; subpopulation (auxotrophy): U
# Summary of the method: as §1
# [5] = tested on: Saccharomyces cerevisiae BY4741 SeMeCo community; assay: z-score of subpopulation abundance vs DMSO median, subpopulation auxotrophic for H; higher = larger share of this subpopulation than in DMSO controls; details: 10 µM; 24 h; SM minimal medium; subpopulation (auxotrophy): H
# Summary of the method: as §1
# [6] = tested on: Saccharomyces cerevisiae BY4741 SeMeCo community; assay: z-score of subpopulation abundance vs DMSO median, subpopulation auxotrophic for LU; higher = larger share of this subpopulation than in DMSO controls; details: 10 µM; 24 h; SM minimal medium; subpopulation (auxotrophy): LU
# Summary of the method: as §1
# [7] = tested on: Saccharomyces cerevisiae BY4741 SeMeCo community; assay: z-score of subpopulation abundance vs DMSO median, subpopulation auxotrophic for LM; higher = larger share of this subpopulation than in DMSO controls; details: 10 µM; 24 h; SM minimal medium; subpopulation (auxotrophy): LM
# Summary of the method: as §1
# [8] = tested on: Saccharomyces cerevisiae BY4741 SeMeCo community; assay: z-score of subpopulation abundance vs DMSO median, subpopulation auxotrophic for HM; higher = larger share of this subpopulation than in DMSO controls; details: 10 µM; 24 h; SM minimal medium; subpopulation (auxotrophy): HM
# Summary of the method: as §1
# [9] = tested on: Saccharomyces cerevisiae BY4741 SeMeCo community; assay: z-score of subpopulation abundance vs DMSO median, subpopulation auxotrophic for HU; higher = larger share of this subpopulation than in DMSO controls; details: 10 µM; 24 h; SM minimal medium; subpopulation (auxotrophy): HU
# Summary of the method: as §1
# [10] = tested on: Saccharomyces cerevisiae BY4741 SeMeCo community; assay: z-score of subpopulation abundance vs DMSO median, subpopulation auxotrophic for UM; higher = larger share of this subpopulation than in DMSO controls; details: 10 µM; 24 h; SM minimal medium; subpopulation (auxotrophy): UM
# Summary of the method: as §1
# [11] = tested on: Saccharomyces cerevisiae BY4741 SeMeCo community; assay: z-score of subpopulation abundance vs DMSO median, subpopulation auxotrophic for HL; higher = larger share of this subpopulation than in DMSO controls; details: 10 µM; 24 h; SM minimal medium; subpopulation (auxotrophy): HL
# Summary of the method: as §1
# [12] = tested on: Saccharomyces cerevisiae BY4741 SeMeCo community; assay: z-score of subpopulation abundance vs DMSO median, subpopulation auxotrophic for HLU; higher = larger share of this subpopulation than in DMSO controls; details: 10 µM; 24 h; SM minimal medium; subpopulation (auxotrophy): HLU
# Summary of the method: as §1
# [13] = tested on: Saccharomyces cerevisiae BY4741 SeMeCo community; assay: z-score of subpopulation abundance vs DMSO median, subpopulation auxotrophic for HUM; higher = larger share of this subpopulation than in DMSO controls; details: 10 µM; 24 h; SM minimal medium; subpopulation (auxotrophy): HUM
# Summary of the method: as §1
# [14] = tested on: Saccharomyces cerevisiae BY4741 SeMeCo community; assay: z-score of subpopulation abundance vs DMSO median, subpopulation auxotrophic for LUM; higher = larger share of this subpopulation than in DMSO controls; details: 10 µM; 24 h; SM minimal medium; subpopulation (auxotrophy): LUM
# Summary of the method: as §1
# [15] = tested on: Saccharomyces cerevisiae BY4741 SeMeCo community; assay: z-score of subpopulation abundance vs DMSO median, subpopulation auxotrophic for HLUM; higher = larger share of this subpopulation than in DMSO controls; details: 10 µM; 24 h; SM minimal medium; subpopulation (auxotrophy): HLUM
# Summary of the method: as §1
# [16] = tested on: Saccharomyces cerevisiae BY4741 SeMeCo community; assay: z-score of subpopulation abundance vs DMSO median, subpopulation auxotrophic for HLM; higher = larger share of this subpopulation than in DMSO controls; details: 10 µM; 24 h; SM minimal medium; subpopulation (auxotrophy): HLM
# Summary of the method: as §1
# [17] = tested on: Saccharomyces cerevisiae BY4741 SeMeCo community; assay: z-score of subpopulation abundance vs DMSO median, subpopulation auxotrophic for L; higher = larger share of this subpopulation than in DMSO controls; details: 10 µM; 24 h; SM minimal medium; subpopulation (auxotrophy): L
# Summary of the method: as §1
Structure (SMILES),mean cell size [1],z-score of prototroph abundance [2],z-score of subpopulation abundance [3],z-score of subpopulation abundance [4],z-score of subpopulation abundance [5],z-score of subpopulation abundance [6],z-score of subpopulation abundance [7],z-score of subpopulation abundance [8],z-score of subpopulation abundance [9],z-score of subpopulation abundance [10],z-score of subpopulation abundance [11],z-score of subpopulation abundance [12],z-score of subpopulation abundance [13],z-score of subpopulation abundance [14],z-score of subpopulation abundance [15],z-score of subpopulation abundance [16],z-score of subpopulation abundance [17]
COc1ccnc(C[S+]([O-])c2nc3cc(-n4cccc4)ccc3[nH]2)c1C (stereo not drawn) [Ilaprazole],12.6 ± 0.45,-0.51,-0.98,-1.42,4.64,0,0.85,0.96,-0.45,-1.96,3.84,0.92,-1.45,-0.52,0.68,–,–
CCN(CC)CCNC(=O)c1cc(Cl)c(N)cc1OC [Metoclopramide HCl],12.4 ± 0.31,0.83,1.12,-1.06,–,-1.25,0.33,1.14,-0.72,–,0.1,-0.43,–,-0.48,-0.49,-0.58,–
Cc1c(-c2ccc(O)cc2)n(Cc2ccc(OCCN3CCCCCC3)cc2)c2ccc(O)cc12 [Bazedoxifene HCl],12.54 ± 0.11,-0.43,0.94,-0.23,1.47,0.03,0.49,1.47,-0.01,-0.08,–,-0.15,-0.15,0.03,-0.25,–,–
OCCN(CCO)c1nc(N2CCCCC2)c2nc(N(CCO)CCO)nc(N3CCCCC3)c2n1 [Dipyridamole],12.5 ± 0.14,1.3,5.88,-6.98,3.18,–,10.9,6.49,-7.22,–,6.01,-3.69,-6.13,-4.38,-1.34,11.4,4.21
OCCN1CCN(CC/C=C2/c3ccccc3Sc3ccc(C(F)(F)F)cc32)CC1 [Flupenthixol dihydrochloride],12.24 ± 0.076,–,-0.29,-0.72,0.73,0.47,–,–,0.56,-0.35,0.88,0.47,–,0.65,–,0.33,–
CC1(C)S[C@@H]2[C@H](NC(=O)[C@H](N)c3ccc(O)cc3)C(=O)N2[C@H]1C(=O)O [Amoxicillin],12.6 ± 0.28,-0.05,0.35,0.14,0.05,0.41,-0.13,0.32,–,0.46,-0.54,0.39,0.4,0.09,0.49,–,–
CC[C@H](c1ccc(O)cc1)[C@@H](CC)c1ccc(O)cc1 [Hexestrol],–,1.27,0.45,-0.6,-0.31,-1.49,–,–,-0.58,-0.86,-0.81,-0.58,–,–,–,-0.94,–
CC(=O)Oc1ccccc1C(=O)O [Aspirin],12.5 ± 0.23,-0.19,1.14,-0.25,0.67,–,0.16,-0.38,-0.71,-0.21,0.18,-0.85,-0.14,-0.25,-0.5,0.21,-0.15
